# In the supplement of paper PMC10849652:
# The full data set covers some 7,900 targets. This sample favours those with a hit. About 0.6% of all pairs of compound and target were hits. Values without a mark were called inactive.
# Key:
# Experiment in all cases: log2 fold change, soluble protein after heating vs DMSO (PISA); higher = thermal stabilisation; K562 cells, 10 uM, 30 min; active = over 0.2 and 3.5 SD of the protein, either way, in both replicates (recomputed)
# [1] = compound: CC1=C(C=C(C=C1)NC(=O)C2=CC(=CC=C2)C(C)(C)C#N)NC3=CC4=C(C=C3)N=CN(C4=O)C
# In short: (§1)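 K562 cells (2×10^6 cells/mL) were treated with 10 μM compound for 30 min, and aliquots were heated for 3 min over 48°C-58°C. Pooled aliquots were extracted in PBS with 0.5% NP-40 at 4°C, and the supernatant after 21,000xg for 90 min was measured by TMTpro 16plex LC-MS/MS with channel sums equalised. Reported thermal stability, relative to control samples and from duplicates, is a log2 fold change.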
# [2] = compound: CC1=C(C=C(C=C1)NC(=O)C2=CC(=CC=C2)N(C)C)NC(=O)C3=CC=C(C=C3)O
# In short: as §1
# [3] = compound: CC1=CC=C(C=C1)SC2=C3C=C(SC3=CN=C2)C(=O)N
# In short: as §1
# [4] = compound: CC1=NC(=CC=C1)C2=C(N=C(N2)C(C)(C)C)C3=CC4=NC=CN=C4C=C3
# In short: as §1
# Nexturastat A = compound: CCCCN(Cc1ccc(C(=O)NO)cc1)C(=O)Nc1ccccc1 [Nexturastat A]
# In short: as §1
# vemurafenib = compound: CCCS(=O)(=O)Nc1ccc(F)c(C(=O)c2c[nH]c3ncc(-c4ccc(Cl)cc4)cc23)c1F [vemurafenib]
# In short: as §1
# [5] = compound: CCCS(=O)(=O)Nc1ccc(F)c(C(=O)c2c[nH]c3ncc(Cl)cc23)c1F
# In short: as §1
# [6] = compound: CCCc1cc(C)[nH]c(=O)c1CNC(=O)c1cc(-c2ccnc(N3CCN(C)CC3)c2)cc2c1cnn2C(C)C
# In short: as §1
# givinostat = compound: CCN(CC)Cc1ccc2cc(COC(=O)Nc3ccc(C(=O)NO)cc3)ccc2c1 [givinostat]
# In short: as §1
# barasertib = compound: CCN(CCCOc1ccc2c(Nc3cc(CC(=O)Nc4cccc(F)c4)[nH]n3)ncnc2c1)CCOP(=O)(O)O [barasertib]
# In short: as §1
# [7] = compound: CC[C@@H]1C(=O)N(C)c2cnc(Nc3ccc(C(=O)NC4CCN(C)CC4)cc3OC)nc2N1C1CCCC1
# In short: as §1
# volasertib = compound: CC[C@@H]1C(=O)N(C)c2cnc(Nc3ccc(C(=O)N[C@H]4CC[C@H](N5CCN(CC6CC6)CC5)CC4)cc3OC)nc2N1C(C)C [volasertib]
# In short: as §1
# [8] = compound: CC[C@H](C)N1C=C(C2=C(C=C(C=C21)C3=CN=C(C=C3)N4CCNCC4)C(=O)NCC5=C(C=C(NC5=O)C)C)C
# In short: as §1
# epoxomicin = compound: CC[C@H](C)[C@@H](C(=O)N[C@@H]([C@@H](C)O)C(=O)N[C@@H](CC(C)C)C(=O)[C@]1(CO1)C)NC(=O)[C@H]([C@@H](C)CC)N(C)C(=O)C [epoxomicin]
# In short: as §1
# [9] = compound: CCn1c(C(=O)N(C2CC2)C2CC2)cc2c3c(ncn3C)c(Nc3cc(C)n(C)n3)nc21
# In short: as §1
# [10] = compound: CCn1cc(-c2ccnc3[nH]c(-c4cccc(CN(C)C)c4)cc23)c(-c2ccc(NC(=O)N(C)C)cc2)n1
# In short: as §1
# [11] = compound: CN(C)CC(=O)Nc1ccc2[nH]c(=O)c3ccccc3c2c1
# In short: as §1
# rosiglitazone = compound: CN(CCOC1=CC=C(C=C1)C[C@H]2C(=O)NC(=O)S2)C3=CC=CC=N3 (racemic) [rosiglitazone]
# In short: as §1
# [12] = compound: CN1C2=C(C3=C1C(=O)N(N=C3)CC4=CC(=CC=C4)N)SC(=C2)S(=O)C
# In short: as §1
# [13] = compound: CN1CCC(CNc2ccc3ncc(-c4cccc(OC(F)(F)F)c4)n3n2)CC1
# In short: as §1
# UniProt Q14517, sequence (Q14517 whole entry, looked up): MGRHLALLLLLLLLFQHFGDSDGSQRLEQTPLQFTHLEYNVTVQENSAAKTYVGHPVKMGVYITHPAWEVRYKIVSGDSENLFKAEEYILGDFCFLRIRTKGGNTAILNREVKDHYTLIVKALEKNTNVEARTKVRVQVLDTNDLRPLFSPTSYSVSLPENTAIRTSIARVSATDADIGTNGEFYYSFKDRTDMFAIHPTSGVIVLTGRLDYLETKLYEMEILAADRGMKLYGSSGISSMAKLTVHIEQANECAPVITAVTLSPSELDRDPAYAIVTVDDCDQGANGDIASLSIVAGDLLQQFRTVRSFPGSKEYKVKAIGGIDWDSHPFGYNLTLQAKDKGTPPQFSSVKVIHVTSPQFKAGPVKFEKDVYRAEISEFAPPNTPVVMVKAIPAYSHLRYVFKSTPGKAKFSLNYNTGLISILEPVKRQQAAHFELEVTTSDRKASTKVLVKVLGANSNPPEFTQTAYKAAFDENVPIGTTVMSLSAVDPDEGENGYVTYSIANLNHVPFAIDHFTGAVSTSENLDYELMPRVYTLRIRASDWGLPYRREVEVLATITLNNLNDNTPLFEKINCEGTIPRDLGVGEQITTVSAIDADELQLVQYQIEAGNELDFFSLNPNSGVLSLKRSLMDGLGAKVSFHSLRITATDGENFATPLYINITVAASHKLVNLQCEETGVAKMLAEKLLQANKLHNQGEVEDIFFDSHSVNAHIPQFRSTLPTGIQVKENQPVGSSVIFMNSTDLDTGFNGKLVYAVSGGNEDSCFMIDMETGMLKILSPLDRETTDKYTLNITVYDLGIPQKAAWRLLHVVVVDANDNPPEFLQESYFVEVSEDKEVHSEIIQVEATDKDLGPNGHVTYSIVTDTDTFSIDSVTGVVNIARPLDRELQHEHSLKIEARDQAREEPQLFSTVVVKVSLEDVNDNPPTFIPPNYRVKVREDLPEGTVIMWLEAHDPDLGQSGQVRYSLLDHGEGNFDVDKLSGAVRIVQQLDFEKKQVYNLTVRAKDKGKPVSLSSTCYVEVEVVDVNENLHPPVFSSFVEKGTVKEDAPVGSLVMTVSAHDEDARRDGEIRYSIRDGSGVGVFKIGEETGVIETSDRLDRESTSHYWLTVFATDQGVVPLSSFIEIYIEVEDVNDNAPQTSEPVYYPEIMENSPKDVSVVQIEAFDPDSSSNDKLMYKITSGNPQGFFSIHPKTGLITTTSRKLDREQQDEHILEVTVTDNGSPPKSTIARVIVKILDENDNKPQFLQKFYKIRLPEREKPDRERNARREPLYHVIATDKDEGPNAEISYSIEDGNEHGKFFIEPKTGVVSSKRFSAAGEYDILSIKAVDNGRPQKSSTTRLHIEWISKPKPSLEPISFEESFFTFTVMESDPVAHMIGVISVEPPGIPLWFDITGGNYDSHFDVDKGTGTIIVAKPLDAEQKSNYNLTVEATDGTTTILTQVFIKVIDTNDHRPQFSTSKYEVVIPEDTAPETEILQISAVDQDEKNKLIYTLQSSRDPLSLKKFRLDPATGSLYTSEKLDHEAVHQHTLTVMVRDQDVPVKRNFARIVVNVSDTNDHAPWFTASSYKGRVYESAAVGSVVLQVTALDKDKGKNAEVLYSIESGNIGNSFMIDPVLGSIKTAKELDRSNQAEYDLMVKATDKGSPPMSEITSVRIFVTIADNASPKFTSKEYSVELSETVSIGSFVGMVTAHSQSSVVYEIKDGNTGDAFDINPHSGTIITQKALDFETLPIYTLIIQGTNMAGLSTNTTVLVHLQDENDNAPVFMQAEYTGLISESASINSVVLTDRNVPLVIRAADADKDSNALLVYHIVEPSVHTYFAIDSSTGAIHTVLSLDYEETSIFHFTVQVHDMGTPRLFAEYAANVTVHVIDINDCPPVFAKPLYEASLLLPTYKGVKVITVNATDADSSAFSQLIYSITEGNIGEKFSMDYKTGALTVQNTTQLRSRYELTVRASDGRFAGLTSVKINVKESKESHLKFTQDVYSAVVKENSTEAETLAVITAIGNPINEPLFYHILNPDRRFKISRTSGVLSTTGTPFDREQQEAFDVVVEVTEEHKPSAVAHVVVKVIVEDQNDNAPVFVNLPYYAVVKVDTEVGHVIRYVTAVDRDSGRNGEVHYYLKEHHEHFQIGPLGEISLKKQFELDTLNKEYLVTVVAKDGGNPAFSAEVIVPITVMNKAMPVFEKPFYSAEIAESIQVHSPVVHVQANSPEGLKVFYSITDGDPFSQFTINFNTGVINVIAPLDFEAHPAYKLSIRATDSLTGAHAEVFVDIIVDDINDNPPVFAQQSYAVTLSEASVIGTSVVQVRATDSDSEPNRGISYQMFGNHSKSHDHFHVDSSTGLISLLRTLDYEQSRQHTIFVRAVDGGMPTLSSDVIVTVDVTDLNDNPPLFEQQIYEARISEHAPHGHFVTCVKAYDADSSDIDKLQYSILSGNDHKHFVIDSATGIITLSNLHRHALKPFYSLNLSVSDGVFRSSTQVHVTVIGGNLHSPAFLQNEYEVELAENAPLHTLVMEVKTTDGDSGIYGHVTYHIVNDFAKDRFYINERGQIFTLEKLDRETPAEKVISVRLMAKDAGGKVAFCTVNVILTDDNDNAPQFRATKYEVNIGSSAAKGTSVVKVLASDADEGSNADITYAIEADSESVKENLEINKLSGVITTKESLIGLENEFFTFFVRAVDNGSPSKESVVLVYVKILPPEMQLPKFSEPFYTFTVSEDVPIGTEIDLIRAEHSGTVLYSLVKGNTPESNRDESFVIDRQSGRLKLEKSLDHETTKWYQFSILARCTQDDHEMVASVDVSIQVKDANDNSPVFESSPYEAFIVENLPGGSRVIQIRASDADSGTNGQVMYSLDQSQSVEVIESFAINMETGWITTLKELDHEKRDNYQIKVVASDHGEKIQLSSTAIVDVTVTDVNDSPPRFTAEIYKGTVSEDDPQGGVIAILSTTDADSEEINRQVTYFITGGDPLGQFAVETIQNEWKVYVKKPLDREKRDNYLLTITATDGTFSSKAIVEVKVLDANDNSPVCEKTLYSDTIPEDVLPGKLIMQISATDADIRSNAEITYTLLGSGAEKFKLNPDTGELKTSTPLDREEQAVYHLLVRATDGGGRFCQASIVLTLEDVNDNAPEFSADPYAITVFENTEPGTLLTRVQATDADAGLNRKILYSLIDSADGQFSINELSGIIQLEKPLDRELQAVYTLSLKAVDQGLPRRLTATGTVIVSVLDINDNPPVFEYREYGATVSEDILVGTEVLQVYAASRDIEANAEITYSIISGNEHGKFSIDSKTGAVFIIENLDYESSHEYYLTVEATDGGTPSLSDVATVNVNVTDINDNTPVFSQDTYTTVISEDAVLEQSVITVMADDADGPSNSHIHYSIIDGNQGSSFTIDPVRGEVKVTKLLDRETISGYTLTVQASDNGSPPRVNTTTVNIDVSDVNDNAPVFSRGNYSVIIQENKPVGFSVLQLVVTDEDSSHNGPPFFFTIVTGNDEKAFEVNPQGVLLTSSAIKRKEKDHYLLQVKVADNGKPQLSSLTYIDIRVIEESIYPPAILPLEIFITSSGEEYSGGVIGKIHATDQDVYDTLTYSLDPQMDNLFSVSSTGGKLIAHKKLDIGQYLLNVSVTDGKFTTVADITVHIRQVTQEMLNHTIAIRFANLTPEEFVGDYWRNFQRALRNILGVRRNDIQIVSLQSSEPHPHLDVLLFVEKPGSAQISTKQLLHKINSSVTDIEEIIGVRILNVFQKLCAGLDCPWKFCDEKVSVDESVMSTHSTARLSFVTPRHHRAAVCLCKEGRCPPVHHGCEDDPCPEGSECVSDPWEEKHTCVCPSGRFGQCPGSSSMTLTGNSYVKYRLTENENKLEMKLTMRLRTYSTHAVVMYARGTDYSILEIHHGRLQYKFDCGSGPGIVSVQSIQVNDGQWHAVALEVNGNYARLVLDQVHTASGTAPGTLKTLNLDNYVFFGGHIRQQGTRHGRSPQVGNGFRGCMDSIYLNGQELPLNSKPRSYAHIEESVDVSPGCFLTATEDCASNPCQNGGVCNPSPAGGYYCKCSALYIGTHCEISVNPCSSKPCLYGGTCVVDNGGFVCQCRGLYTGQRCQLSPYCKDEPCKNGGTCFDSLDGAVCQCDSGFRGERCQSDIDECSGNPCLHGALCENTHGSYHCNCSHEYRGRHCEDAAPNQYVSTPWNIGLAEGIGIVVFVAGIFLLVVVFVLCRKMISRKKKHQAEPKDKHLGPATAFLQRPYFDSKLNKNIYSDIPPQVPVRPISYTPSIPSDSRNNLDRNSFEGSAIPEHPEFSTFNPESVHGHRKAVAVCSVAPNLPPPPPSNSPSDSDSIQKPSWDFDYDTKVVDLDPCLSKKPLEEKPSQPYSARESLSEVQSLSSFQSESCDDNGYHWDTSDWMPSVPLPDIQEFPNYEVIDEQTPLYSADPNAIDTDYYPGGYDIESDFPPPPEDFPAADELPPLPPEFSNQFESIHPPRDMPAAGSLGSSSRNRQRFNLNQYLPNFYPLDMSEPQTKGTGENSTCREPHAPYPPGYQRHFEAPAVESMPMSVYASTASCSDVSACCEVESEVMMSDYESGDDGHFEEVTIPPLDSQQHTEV
# UniProt P50213, sequence (P50213 whole entry, looked up): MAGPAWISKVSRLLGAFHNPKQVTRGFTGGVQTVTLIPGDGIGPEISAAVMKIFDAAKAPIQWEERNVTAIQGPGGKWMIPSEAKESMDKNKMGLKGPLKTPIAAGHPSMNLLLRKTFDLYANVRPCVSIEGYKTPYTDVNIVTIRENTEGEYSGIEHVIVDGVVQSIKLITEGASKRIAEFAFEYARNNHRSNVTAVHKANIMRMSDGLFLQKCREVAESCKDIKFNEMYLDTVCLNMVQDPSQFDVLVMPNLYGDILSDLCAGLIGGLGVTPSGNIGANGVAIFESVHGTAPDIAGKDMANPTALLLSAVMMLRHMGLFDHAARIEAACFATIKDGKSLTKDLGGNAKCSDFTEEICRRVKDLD
# UniProt Q9H4G4, sequence (Q9H4G4 whole entry, looked up): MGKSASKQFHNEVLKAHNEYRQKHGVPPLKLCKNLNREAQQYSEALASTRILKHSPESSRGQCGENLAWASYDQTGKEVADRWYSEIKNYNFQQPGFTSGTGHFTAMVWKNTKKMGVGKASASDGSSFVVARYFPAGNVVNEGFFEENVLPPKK
Target,log2 fold change [1],log2 fold change [2],log2 fold change [3],log2 fold change [4],log2 fold change (Nexturastat A),log2 fold change (vemurafenib),log2 fold change [5],log2 fold change [6],log2 fold change (givinostat),log2 fold change (barasertib),log2 fold change [7],log2 fold change (volasertib),log2 fold change [8],log2 fold change (epoxomicin),log2 fold change [9],log2 fold change [10],log2 fold change [11],log2 fold change (rosiglitazone),log2 fold change [12],log2 fold change [13]
HDDC2 (UniProt Q7Z4H3),0.009,-0.03,0.014,0.029,-0.139,0.004,0.034,-0.018,-0.067,-0.022,0.008,0.08,0.014,-0.006,0.034,-0.063,0.025,0.035,-0.102,-0.066
IDH3A (UniProt P50213),-0.029,-0.003,0.031,0.015,-0.084,0.009,-0.009,-0.014,-0.06,-0.006,-0.031,-0.01,0.004,0.063,0,-0.027,0,0.008,-0.064,0.033
GLUL (UniProt P15104),-0.008,-0.003,0.055,-0.013,-0.02,-0.04,-0.084,-0.016,-0.082,0.004,0.049,0.113,-0.041,0.081,0.045,0.014,-0.032,-0.022,-0.032,0.017
GAK (UniProt O14976),0.214,0.038,-0.337,-0.14,0.452,-0.06,0.114,0.17,0.64,–,0.673,1.35,-0.401,-0.046,0.096,0.11,0.382,–,-0.038,0.95
FAT1 (UniProt Q14517),-0.036,-0.218,-0.029,0.053,0.104,-0.199,-0.051,-0.067,0.044,0.045,–,0.009,-0.048,-0.05,0.006,-0.018,0.07,0.095,-0.11,0.082
FOXO3 (UniProt O43524),0.247,-0.039,0.037,0.119,0.024,-0.023,0.017,-0.159,0.012,–,-0.092,-0.061,–,0.007,-0.213,-0.004,0.055,–,0.158,-0.188
GBF1 (UniProt Q92538),-0.049,-0.071,-0.012,-0.028,0.078,0.028,0.059,0.014,0.07,0.028,-0.086,-0.474 (active),0.059,-0.007,-0.07,-0.013,0.069,0.081,0.081,-0.212
HDAC2 (UniProt Q92769),-0.051,-0.001,0.015,-0.006,0.856 (active),-0.005,0.019,-0.018,–,-0.039,0.024,-0.051,0.026,-0.049,-0.049,-0.001,-0.003,0,-0.041,0.056
GLIPR2 (UniProt Q9H4G4),0.156,-0.152,-0.054,-0.032,0.062,0.092,-0.014,0.028,0.009,0,-0.047,0.163,–,-0.088,-0.041,-0.032,-0.117,0.151,-0.084,-0.239
HDHD2 (UniProt Q9H0R4),0.059,0.028,0.023,0.014,-0.316 (active),0.02,0.007,-0.028,0.007,0.011,0.011,0.049,-0.007,0.073,-0.012,-0.063,0.053,0.017,-0.058,-0.096
GOLPH3 (UniProt Q9H4A6),0.074,-0.031,-0.017,0.022,-0.017,0.015,0.058,-0.011,-0.007,0.023,0.029,0.008,0.086,0.084,-0.016,-0.059,-0.001,0.037,-0.075,0.236 (active)
IFITM3 (UniProt Q01628),-0.058,0.074,0.148,-0.059,-0.425 (active),0.177,0.2,0.218,-0.036,0.051,-0.004,0.033,0.023,-0.007,-0.124,–,0.175,-0.096,-0.015,–
HSD17B12 (UniProt Q53GQ0),0.094,0.032,0,0.022,-0.111,-0.006,-0.01,-0.141,-0.018,-0.04,-0.046,-0.183,0,-0.013,-0.036,-0.104,0.01,-0.016,-0.039,0.037
HIP1 (UniProt O00291),-0.086,-0.004,-0.028,0.002,0.286 (active),-0.003,0.056,0.233,0.043,0.01,0.027,-0.23,-0.095,0.085,0.005,0.031,-0.045,-0.007,-0.063,-0.148
GTF3C5 isoform 3 (UniProt Q9Y5Q8),0.058,-0.022,0.088,0.007,0.136,0.101,0.056,0.061,0.045,0.08,-0.188,-0.157,0.213,-0.011,0.029,-0.034,0.078,0.017,-0.025,0.03
GNB2 (UniProt P62879),0.11,0.018,-0.053,-0.018,-0.023,0.044,0.036,0.012,-0.019,-0.042,0.122,0.103,0.003,0.046,-0.01,-0.023,-0.042,-0.01,-0.079,0.3 (active)
ICMT (UniProt O60725),-0.048,-0.085,-0.079,0.072,-0.204,0,-0.103,0.064,-0.037,0.022,0.202,0.138,-0.027,-0.029,0.073,–,0.061,0.033,-0.051,–
